As a reminder, the Inhibition is the relative decrease from the control value, in per cent.

What all share (type): functional
Experiment [1] has as its system Plasmodium falciparum. Kind of experiment: GSK_TCMDC: Inhibition of Plasmodium falciparum 3D7 in whole red blood cells, using parasite LDH activity as an index of growth. Test compounds present at 2uM.
The subject of experiment [2] is Plasmodium falciparum. Briefly: GSK_TCMDC: Inhibition of Plasmodium falciparum Dd2 in whole red blood cells, using parasite LDH activity as an index of growth. Test compounds present at 2uM.
A further experiment has as its system HepG2. Kind of experiment: GSK_TCMDC: Percent inhibition of human HepG2 cell line. Test compounds present at 10uM.

For the molecule `O=C1Nc2cccc3c2C1(CCCCN1CCC(c2c[nH]c4cc(C(F)(F)F)ccc24)CC1)CCC3` (centres undefined), the Inhibition worked out at 99% in the experiment with Plasmodium falciparum [1], 79% in the experiment on Plasmodium falciparum [2] and 99% in the experiment with HepG2.
For `O=C(O)C(F)(F)F.c1ccc(-n2ncc(CNCc3ccc(-c4ccc(-c5nc6ccccc6[nH]5)s4)cc3)n2)cc1`, the Inhibition in the experiment with Plasmodium falciparum [1] was found to be 93%; with Plasmodium falciparum [2], 46%; with HepG2 it was 27%.
For `CN(C)c1ccc(-c2csc(C(=O)NCC3CCN(CCC(C)(C)C)C3)c2)cc1.O=C(O)C(F)(F)F` (centres undefined), the figures for the Inhibition in the experiment with Plasmodium falciparum [1], in the experiment with Plasmodium falciparum [2] and in the experiment on HepG2 were 87%, 16% and 29%, respectively.
For `O=C(NCC1CCN(Cc2cccc(F)c2)C1)c1cc(-c2cccc(C(F)(F)F)c2)cs1.O=C(O)C(F)(F)F` (centres undefined), in that order: 96%, 10% and 31%.
In the case of `COc1ccc2ccccc2c1C=NNc1ccnc2cc(Cl)ccc12`, the Inhibition is given as 100% in the experiment on Plasmodium falciparum [1], 94% in the experiment on Plasmodium falciparum [2] and 20% in the experiment with HepG2.
Taken in the same sequence, the figures for `COc1ccc(NC(=O)c2ccc(-c3nc(-c4cccc(C(F)(F)F)c4)cs3)cc2)cc1N1CCN(C)CC1` were 98%, 59% and 29%.
For `CNc1ccc(CNCc2ccc(-c3ccc(-c4nc5cc(C(F)(F)F)ccc5[nH]4)s3)cc2)cc1.O=C(O)C(F)(F)F`, in that order: 100%, 97% and 44%.
Taken in the same sequence, the figures for `O=C(C=Cc1ccc(Cl)c(Cl)c1)NCCCCCN1CCC(CCCNC(=O)c2sc3ccccc3c2Cl)CC1` were 93%, 40% and 99%.
Regarding `CC(=O)Nc1ccc(Cl)c(Cl)c1`, the Inhibition in the experiment with Plasmodium falciparum [1] was 95%; in the experiment with Plasmodium falciparum [2] it was 98%; in the experiment on HepG2, 5%.
As to `N=C(N)Nc1nc(-c2cccc(NC(=O)CCCCCCCON3C(N)=NC(N)=NC34CCCCC4)c2)cs1`, the figures for the Inhibition in the experiment on Plasmodium falciparum [1], in the experiment on Plasmodium falciparum [2] and with HepG2 were 96%, 89% and 1%, respectively.
For `COc1ccc2nc3cc(Cl)ccc3c(Nc3ccc(O)c(CN4CC5CCC(CC5)C4)c3)c2c1.Cl`, in that order: 100%, 100% and 17%.
As to `CCN(CC)CCc1ccc2c(=O)cc(CCc3cccc(F)c3F)n(CC(=O)N(C)Cc3ccc(-c4ccc(C(F)(F)F)cc4)cc3)c2c1.O=C(O)C(O)C(O)C(=O)O`, the figures for the Inhibition with Plasmodium falciparum [1], in the experiment on Plasmodium falciparum [2] and with HepG2 were 97%, 45% and 98%, respectively.
Taken in the same sequence, the figures for `Fc1ccc(Nc2ccnc3cc(-c4ccc(CNCCN5CCOCC5)o4)ccc23)c(Cl)c1` were 100%, 99% and 34%.
On to `O=C(Nc1cccc(-c2ccc(-c3nc4cc(C(F)(F)F)ccc4[nH]3)cc2)c1)c1csnn1`, for which the results for the Inhibition in the experiment on Plasmodium falciparum [1], in the experiment on Plasmodium falciparum [2] and in the experiment with HepG2 were 98%, 93% and 23%, respectively.
For `COc1cc(Cc2cnc(N)nc2N)ccc1Oc1ccc(N)cc1`, in that order: 93%, 0% and 0%.
Consider `Cc1cc(=NN=Cc2cccc(F)c2)c2cccc(C)c2[nH]1`, for which the Inhibition in the experiment with Plasmodium falciparum [1] is listed as 100%; in the experiment with Plasmodium falciparum [2] it was 53%; in the experiment with HepG2, 14%.
Turning to `Cc1cc2nc(-c3ccc(/C=C/C(=O)NC4CCCCC4)cc3)[nH]c2cc1C`, the Inhibition was found to be 93% in the experiment on Plasmodium falciparum [1], 10% in the experiment on Plasmodium falciparum [2] and 9% with HepG2.
Taken in the same sequence, the figures for `CON(C)C(=O)[C@@H](CCCCNC(=O)OCc1ccccc1)NC(=O)OC(C)(C)C` were 98%, 0% and 5%.
Consider `CCN1CCN(CCCNc2c3ccc(Cl)cc3nc3ccc(O)cc23)CC1`, for which the results for the Inhibition with Plasmodium falciparum [1], in the experiment with Plasmodium falciparum [2] and in the experiment with HepG2 were 100%, 1% and 32%, respectively.
With `O=C(NCc1cccc(C(F)(F)F)c1)C1CCCN(C(=O)c2ccc(O)c(-c3ccc(Cl)c(Cl)c3)c2)C1` (centres undefined), the Inhibition in the experiment with Plasmodium falciparum [1] was 94%; in the experiment on Plasmodium falciparum [2], 32%; in the experiment with HepG2, 1%.
Turning to `CCOC(=O)C1=C(C)N=c2sc(=Cc3cc(Cl)ccc3O)c(=O)n2C1c1ccc(OC)cc1` (centres undefined), the Inhibition in the experiment on Plasmodium falciparum [1] was determined as 99%; in the experiment on Plasmodium falciparum [2], 65%; with HepG2, 0%.
Taken in the same sequence, the figures for `CCOc1cc(C(=O)Nc2ccc(-c3nc4ccccc4[nH]3)cc2)cc(OCC)c1OCC` were 100%, 94% and 42%.
For `Cc1nn(CC(C)C)c2sc(C(=O)Nc3nc(-c4ccccn4)cs3)cc12`, in that order: 96%, 67% and 29%.
With `COc1ccc(-c2ccc(CN(C)C3CCC(NC(=O)c4cc5ccccc5[nH]4)CC3)cc2)cn1` (centres undefined), the values for the Inhibition in the experiment on Plasmodium falciparum [1], in the experiment with Plasmodium falciparum [2] and in the experiment on HepG2 were 88%, 2% and 31%, respectively.
For `CO/C(=C\C=C\c1cc2cc(Cl)c(Cl)cc2[nH]1)C(=O)NC1CC(C)N(C)C(C)C1` (centres undefined), in that order: 97%, 57% and 64%.
For `CN1CCN(CCCN(Cc2csc(-c3ccc(CNCc4ccccc4)cc3)n2)S(=O)(=O)c2ccccc2)CC1.O=C(O)C(F)(F)F`, in that order: 99%, 78% and 17%.
For the molecule `O=C(N[C@@H](Cc1ccccc1)C(=O)NC1CCCCC1)c1ccc(O)c(-c2ccc(Cl)c(Cl)c2)c1`, the figures for the Inhibition in the experiment with Plasmodium falciparum [1], in the experiment with Plasmodium falciparum [2] and with HepG2 were 98%, 99% and 0%, respectively.
For `Fc1cccc(Cn2ncc3cc(Nc4ncnc5sc(C#Cc6ncc[nH]6)cc45)ccc32)c1`, in that order: 100%, 30% and 31%.

Values taken from ChEMBL document CHEMBL1157539, “Thousands of chemical starting points for antimalarial lead identification” (Nature, 2010).
